From PubChem
Pf Dd2 growth – inhibitors of Plasmodium falciparum Dd2 growth. P. falciparum Dd2 growth, SYBR Green, 72 h. Potency, µM (doses to about 28.9 µM), inactives show at the highest dose activity, negative = inhibition, actives largely listed as inhibitors. AID 1347417. actives 4.3% (n = 120,000); active = well fitted inhibition curve with a large enough effect;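 note: plate controls were DMSO vehicle for no effect and reference drug for full effect; nearly all actives have a fitted effect of over 65% in size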
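Readout: SYBR Green fluorescence, 485 nm excitation, 535 nm emission, after ~16 h lysis at 37C. Before that, Dd2-infected red cells (2.5% hematocrit) grew 72 h with compound, 29 uM top final concentration.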
* marks the source's active call; other numbers are inactive results; i = inactive; [ ] = remark or other dose. Shown is part of a subset that was picked to be rich in hits. Potency is the fitted concentration of half-maximal effect.

SMILES | Pf Dd2 growth
COc1cc(OC)c(NC(=O)C(C)n2c(=O)cc(-c3ccccc3)c3c(C)nn(C)c32)cc1Cl (stereo not drawn) | 10µM*
COc1ccc2c(c1)C1(CCN(C(=O)NCCC(C)C)C1)C(=O)N2 (stereo not drawn) | 4%
CC(C)(C)OC(=O)N1CCC(c2c(C(=O)N3CCCCC3)cnn2-c2ccc(F)cc2)CC1 | 3%
CC(C)OCCCNc1ncnc2c1CN(c1ccc(Cl)cc1)C(=O)CN2C | -20%
CN1CCN(CCCNC(=O)Cn2c(-c3cccs3)cc3cc(Cl)ccc32)CC1 | 13µM*
Cc1nc(-c2ccc(F)cc2)n(CC(=O)Nc2cc(F)ccc2F)c(=O)c1CCO | -16%
CCc1cccc(NC(=O)C2CCN(C(=O)c3nnn4c3COC(c3ccc(OC)cc3)C4)CC2)c1 (stereo not drawn) | -9%
COCCOC1CCN(C(=O)c2cn[nH]c2-c2ccc(F)cc2)CC1 | 6%
O=C(CC1N=C2c3ccccc3N=C(SCC(=O)Nc3ccccc3F)N2C1=O)NCc1cccs1 (stereo not drawn) | 4µM*
CCS(=O)(=O)N1CCCN(S(=O)(=O)c2ccccc2)CCC(=O)NCC1 | -11%
COCc1noc([C@@H]2CN(C(=O)c3cc(C)oc3C)C[C@H]2COC)n1 | 25%
CCN1c2cc(C(=O)Nc3cccc(F)c3)ccc2C(=O)N2CCCCC21 (stereo not drawn) | -5%
O=C(O)C[C@@H]1CCN(C(=O)c2ccc(F)cc2)C[C@@H]1CCN1CCN(c2ccccn2)CC1 | 23%
COc1cc2c(cc1NC(=O)COc1ccc(Br)cc1C)oc1ccccc12 | 77%
O=C(CCc1ccnc(N2CCCC2)c1)NCc1cccc(Cl)c1 | 4.5µM*
COc1ccc(-c2cc(-c3ccc(F)cc3)cn3cncc23)cc1 | 3.2µM*
COc1ccc2occ(CC(=O)Nc3ccc(S(=O)(=O)Nc4nc(C)cc(C)n4)cc3)c2c1 | 12%
COCC1CN(C2CCC2)CC12CCN(C(=O)Cc1ccccc1F)CC2 (stereo not drawn) | 5.6µM*
COc1ccc(F)c(F)c1CN1CCC2(CCNCC2)C1 | -23%
COC1C(=O)N(c2cccc(F)c2)C12CCN(C(=O)CC1CCN(C(C)=O)CC1)CC2 (stereo not drawn) | -7%
O=C(CN1CC2CC(C1)[C@H]1CCCC(=O)N1C2)N1CCCC1 (stereo partly drawn) | 1%
CNC(=O)[C@@H]1CN(C(=O)Cc2c(C)noc2C)C[C@H]1c1nc(COC)no1 | 4%
CCNC(=O)N1CC(Oc2ccccc2-c2nc(-c3cnccn3)no2)C1 | -26%
COc1ccccc1CN1CC[C@H]2COC(=O)N2c2cc(C)ccc2C1 | -21%[44.1 µM]
Cc1cn2nnc(C(=O)NC3CCC(C)CC3)c2c(=O)[nH]1 (stereo not drawn) | -18%
SMILES | Pf Dd2 growth
CCc1ccc(CSc2nc(-c3ccccc3F)nc3c2Cc2c(CO)cnc(C)c2O3)cc1 | 10µM*
CCOC(=O)CCNC(=O)N1CCCN(C(=O)C2CC2)C(c2ccccc2)CC(=O)NCC1 (stereo not drawn) | i
COc1cc2c(cc1OC)C(COc1ccc3c(C)cc(=O)oc3c1)N(C(=O)c1ccc(Cl)cc1)CC2 (stereo not drawn) | 8.9µM*
CSc1ccc(NC(=O)c2cc3c(s2)CN(C2CC2)C3)cc1 | 10µM*
O=C(CCc1cccnc1)N[C@H]1CCOC[C@H]1C1CCOCC1 | -20%
Cn1cc(CN2C[C@H](C(=O)Nc3ccn(C)n3)C[C@@H]2c2cccc(C(F)(F)F)c2)cn1 | i
COc1cccc(CN2C(=O)C3(SCC(=O)N3c3ccc(C)c(Cl)c3)c3ccccc32)c1 (stereo not drawn) | i
O=C(c1ccc(C2CCCNC2)cc1)N1CCCN(c2ncccn2)CC1 (stereo not drawn) | -2%
CC(C)CN1C(=O)C(C)(C)[S+](=O)([O-])[C@@H]2CN(Cc3ccncc3)C[C@@H]21 | 26%[44.1 µM]
Cc1nc(Cc2ccc(N(C)C)cc2)n(CCO)n1 | 14%
COC[C@@H]1[C@H](NC(=O)CCc2nc3ccc(F)cc3[nH]2)[C@@H]2CCO[C@H]12 | 2%
O=C(NCC1CC1)C1CCCN1c1nc2ncccc2o1 (stereo not drawn) | 0%[44.1 µM]
O=C1NCc2ccccc2CC12CCCN2Cc1cc(O)cc(O)c1 (stereo not drawn) | 4%
COc1cccc([S+](=O)([O-])N2CCn3cc(C(=O)N4CCOCC4)nc3C2)c1 | 5%
COC(=O)c1ccc2nc(C[C@@H]3C[C@@H](C(C)C)[C@H](CNC(=O)c4cnccn4)C=C3C)[nH]c2c1 | -5%
c1ccc(-c2nc(-c3cnccn3)no2)c(OC2CCNC2)c1 (stereo not drawn) | i
O=C(Cn1nnc(-c2ccc(C(F)(F)F)cc2)n1)NCCc1ccccc1 | 27%
CCOc1ccccc1N(C)C(=O)C1CCCN(c2ncnc3c2nc2n3CCCCC2)C1 (stereo not drawn) | -2%
COCc1nncn1C1CCN(C(=O)c2ccc(F)c(Cl)c2)CC1 | -10%
Cc1cccc(CN2CCOc3c(O)cc(-c4ccccc4C)cc3C2)n1 | 8.9µM*
CC1=C[C@@H](CC#N)[C@H](C(C)C)C[C@H]1CC(=O)N1CCOCC1 | -20%[44.1 µM]
COC(=O)[C@@H]1C[C@H](NS(=O)(=O)c2ccc3c(c2)NC(=O)CO3)CN1C | -3%
O=C(Nc1ccc2ncnc(N3CCCCC3)c2c1)c1ccc(F)cc1 | i
CC(C)C[C@@H]1N[C@H](C(=O)NCC2CC2)Cc2cn(Cc3cccnc3)c3cccc1c23 | -38%[44.1 µM]
O=C([C@H]1C[C@H](Oc2cccnc2)CN1C(=O)NC1CCCCC1)N1CCOCC1 | 26%
SMILES | Pf Dd2 growth
O=C1Nc2cc(Cl)ccc2C(=O)N2CC[C@H](NS(=O)(=O)c3cccs3)[C@@H]12 | i
Cc1ccc(Nc2nc(C(N)=O)c(NC(=O)c3ccccc3Br)s2)cc1 | 10µM*
O=C(NC1CCc2n[nH]c(=O)n2CC1)c1ccc(Cn2ccnc2)o1 (stereo not drawn) | 36%
COc1ccc(NS(=O)(=O)c2cc3c(cc2C)NC(=O)CO3)c(OC)c1 | 4%
Cc1cccc(CN2CCN3C(=O)N(Cc4ccc(F)cc4)C[C@H]3C2)n1 | i
CC1=C(c2ccc(C(C)C)cc2)S(=O)(=O)NC1=NCc1ccc(Cl)cc1 | 2%
N#CC1CCN(C(=O)c2nc(-c3ccccc3)c3ccccn23)CC1 | i
Cc1cc(C)c(S(=O)(=O)c2nnn3c2nc(NC2CCCC2)c2ccccc23)c(C)c1 | 11µM*
COc1ccccc1-c1ncnn1-c1sc2c(c1C#N)CCCCC2 | 85%
Cc1ccc(N2C(=O)N(CC(=O)C(C)(C)C)c3ccccc3S2(=O)=O)cc1C | -11%
CCCCNC(=O)C1CCc2sc(C(=O)N3CCOCC3)cc2C1 (stereo not drawn) | -2%
C=Cc1ccc(Cn2c(C)c(CNCc3ccccc3C)c(C(=O)O)c2C)cc1 | 2%
Cc1ccc2nc(-c3ccc(C)c(NC(=O)CSc4ccc(Cl)cc4)c3)oc2c1 | 0%
O=C(c1ccc(F)cc1)N1CCN(C2CCN(Cc3cccnc3)C2=O)CC1 (stereo not drawn) | 11%
COCCN1CCCCCC(O)c2cc(C(=O)N3CCc4ccccc43)ccc21 (stereo not drawn) | i
CCOc1ccccc1CNC(=O)C1CCN(C(=O)c2ncn3c2COC(c2ccccc2)C3)CC1 (stereo not drawn) | i
O=C(O)c1cccc(C(=O)N2C[C@@H]3C[C@H](C2)c2ccc(NC(=O)c4ccco4)c(=O)n2C3)c1 | 3%
O=C(NCc1ccccn1)c1nc(-c2cccnc2)c2ccccn12 | -14%[44.1 µM]
Cc1csc2nc(COc3cccc(NC(=O)c4ccccc4F)c3)cc(=O)n12 | 1%
Cc1cc(C)c(NC(=O)Nc2csc3c2CCCC3)c(C)c1 | 86%[5.79 µM]
CNC(=O)c1[nH]nc2c1C(c1ccc(-n3cncn3)cc1)CC(=O)N2 (stereo not drawn) | -25%
O=C(c1cccc(Cl)c1)N1CC(CNc2cccnc2)C2(C1)CN(c1ccccc1)C2 (stereo not drawn) | 13µM*
